Source: PubChem (several laboratories)
Shown are actives, neighbours in structure and some others; about 12% of the full set was active somewhere.
Cl transport mod = KCC2 cotransporter modulators, thallium flux, primary screen, cell-based, HEK293 KCC2, FluoZin-2 fluorescence, MLSMR. Solute carrier family 12 member 5 (Homo sapiens), Q9H2X9. KCC2 cells, thallium flux FluoZin-2 fluorescence. B-score of Tl+ flux slope (higher = more flux/activation; lower = inhibition) at 10 µM. hit rate 2.2% among 190,000. AID 1456, 2008;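 active means thallium flux slope and its plate-corrected score both differing from the plate sample mean at a set confidence after two filtering rounds, in either direction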;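 further: slope of fluorescence scaled to starting intensity during 10 to 20 s after thallium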
WT yeast gro inh = growth inhibition of WT strain, primary screen, mitochondrial fusion inhibitor project, WT and mutant strains, chemical genetic; hit rate 2.1% among 190,000; inhibition, % at 10 µM; mitochondrial fusion phenotypic screen; in the data active means inhibition above about 58%; tested in S. cerevisiae
Insulin prom inh = inhibitors of insulin promoter-driven GFP, primary screen, imaging, TRM-6 cells (human fetal islet line), eGFP reporter, cell count; hit rate 0.9% among 130,000; reporter expression induced with tamoxifen; inhibition, % at 2 µM;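 active means inhibition above the mean plus 3 SD, with well images judged a real hit on visual review, cut at about 60% in these data, passing the limit was not always enough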
ROMK mod = ROMK potassium channel modulators, primary screen, cell-based, thallium flux, MLSMR library | B-score at 10 µM | Tet-inducible ROMK, thallium flux fluorescence; actives lie on both sides | hit rate 2% among 130,000 | ATP-sensitive inward rectifier potassium channel 1 (Homo sapiens), P48048;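 active means signal ratio slope over the read window, or its plate-corrected B-score, at least 3 SD from the plate mean, either direction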;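 further: B-score of the F/F0 ratio slope over 7 to 12 s after thallium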
Target sequence (P48048 whole entry, looked up): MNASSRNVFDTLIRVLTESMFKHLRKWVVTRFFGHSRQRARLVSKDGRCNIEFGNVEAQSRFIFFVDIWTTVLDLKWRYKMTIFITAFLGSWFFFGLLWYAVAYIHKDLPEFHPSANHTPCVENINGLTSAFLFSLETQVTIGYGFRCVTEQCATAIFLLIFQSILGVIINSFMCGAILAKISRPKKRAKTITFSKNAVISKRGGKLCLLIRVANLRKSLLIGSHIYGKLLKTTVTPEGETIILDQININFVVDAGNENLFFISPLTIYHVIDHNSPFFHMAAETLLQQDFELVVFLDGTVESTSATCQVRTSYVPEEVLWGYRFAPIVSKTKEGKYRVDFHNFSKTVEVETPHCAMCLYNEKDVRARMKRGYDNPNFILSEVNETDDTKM
Ins promoter up = insulin promoter activators in MIN6 cells, imaging, high-content screening, mouse beta cells | MIN6 insulin promoter-GFP reporter; stronger effect = higher value | z-score at 5 µM | AID 1625, 2009 | hit rate 0.3% among 190,000;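 active means z-score above 3 at 5 µM with at least 500 cells counted in the well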
Lmaj promast = Leishmania major promastigote growth inhibition, primary screen; Leishmania major promastigotes, resazurin fluorescence viability; inhibition, % at 10 µM; hit rate 9% among 200,000; AID 1063, 2008; in the data active means inhibition above about 50%;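 further: promastigotes grown with compound for 44 hours at 28 °C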
A number is an active result; i = inactive; nt = no result shown.

SMILES | Cl transport mod | WT yeast gro inh | Insulin prom inh | ROMK mod | Ins promoter up | Lmaj promast
Cc1cc(/C=N/n2cnnc2)c(C)n1-c1ccc(OCc2ccccc2F)cc1 | nt | i | i | nt | i | 77
Cc1cc(C(=O)NCc2ccccc2)c(=O)[nH]c1C | nt | i | 72.7 | i | i | i
C#Cc1ccc([C@@H]2C=C(C(=O)NC3CC3)O[C@H](OCC)[C@H]2CCCO)cc1 | i | nt | nt | nt | i | nt
Clc1cccc(CN2CCC(Cc3ccccc3)CC2)c1 | i | i | nt | i | i | 86
CC(=O)c1cc(C#N)c(SCCC(C)C)nc1C | i | i | i | nt | i | i
CN(C(=O)c1ccc(S(=O)(=O)c2cccc(Cl)c2)c([N+](=O)[O-])c1)C1CCCCC1 | i | i | i | i | i | 100
Cc1ccc(CNC(=O)Cn2c(=O)oc3ccccc32)o1 | i | i | i | nt | i | i
CC1=NN(c2nc3ccccc3[nH]2)C(=O)/C1=C/N(C)C | i | 85.0 | i | i | nt | i
COc1ccc(C2CC(=O)C=C(O)C2)cc1 (stereo not given) | i | i | i | i | i | i
Cc1ccc(Nc2c(-c3ccccn3)nc3cc(C)ccn23)cc1 | i | i | i | i | i | 101
CN1CCN(c2ccc(Cl)cc2NC(=O)CCN2C(=O)c3ccccc3C2=O)CC1 | i | i | i | i | i | 77
O=C1c2ccccc2OCOc2ccccc21 | nt | i | i | nt | i | i
O=C(c1cnn2c(C(F)(F)F)cc(-c3ccccc3)nc12)N1CCCc2ccccc21 | i | i | i | i | i | i
O=C(CN1C(=O)S/C(=C/c2cccnc2)C1=O)N1CCOCC1 | i | i | 71 | i | i | i
CC1CCCN(c2ccc3nc4ccccc4c(=O)n3n2)C1 (stereo not given) | i | i | i | nt | i | i
O=C(Nc1ccc(NC(=O)C2CCCCC2)nc1)c1cccs1 | i | i | i | i | i | 99
Cc1[nH]n(-c2ccccc2)c(=O)c1/C=N/O | nt | i | i | i | i | i
CN(C)S(=O)(=O)NC(c1ccccc1)c1ccccc1 | i | i | i | nt | i | i
COc1ccc(OC)c(NC(=O)C2CC(=O)N(c3ccc(Br)cc3)C2)c1 (stereo not given) | nt | i | i | i | i | i
Cc1ccccc1/C=C\c1nc2ccccc2c(=O)n1Cc1ccccc1 | i | i | i | i | i | 98.7
CC(=O)c1cnn(-c2cc(Oc3ccccc3C)ncn2)c1C | i | i | i | i | i | i
O=C(CN1CCN(c2ncccn2)CC1)N1CCN(C(c2ccccc2)c2ccccc2)CC1 | i | i | i | nt | nt | 98.5
CCN1CCN(C(=S)Nc2ccc(Cl)c(Cl)c2)CC1 | i | i | i | i | i | 83.7
CCOc1nc(CC)nc(NC(=O)NS(=O)(=O)c2ccccc2Cl)n1 | nt | i | nt | i | i | i
CCOC(=O)c1csc(NC(=O)c2ccc(C#N)cc2)n1 | i | i | nt | i | i | i
SMILES | Cl transport mod | WT yeast gro inh | Insulin prom inh | ROMK mod | Ins promoter up | Lmaj promast
Cc1ccc(C(=O)NN2C(=O)/C(=C/c3cccn3C)SC2=S)cc1 | i | i | i | i | i | i
COc1ccc(C2C3=C(Nc4ncnn42)c2ccccc2CC3)cc1OC (stereo not given) | i | i | nt | nt | i | i
O=C(COC(=O)Cn1cnc2ccccc2c1=O)Nc1ccc2c(c1)OCO2 | i | i | nt | i | nt | i
Cc1nn(-c2ccccc2)c(N2CCCC2)c1/C=N/n1cnc2scc(-c3ccccc3)c2c1=O | i | i | nt | i | i | 56
COc1ccc(-c2csc(N(CCCN(C)C)C(=O)c3cccs3)n2)cc1 | i | i | i | nt | i | 92
O=C(/C=C/c1ccc(F)cc1)Nc1cc(S(=O)(=O)N2CCOCC2)ccc1N1CCCC1 | i | i | nt | nt | i | i
Cc1ccc(C(c2nnnn2C2CCCCC2)N2CCN3CCCC3C2)cc1 (stereo not given) | i | i | i | nt | i | i
COc1ccc(N(CC(=O)Nc2ccc3c(c2)OCCO3)S(=O)(=O)c2cccnc2)cc1 | i | i | i | nt | i | i
O=C(c1ccc2c3c(cccc13)CC2)C1CCCN(Cc2ccncc2)C1 (stereo not given) | i | i | nt | i | i | 97
O=C(NC(Cc1ccccc1)C(=O)O)c1ccc(S(=O)(=O)N2CCCC2)cc1 (stereo not given) | nt | i | i | i | i | 72.2
COC(=O)c1cc(=O)n(Cc2ccc(OC)c(OC)c2)c(=Nc2ccc(F)cc2)s1 | i | i | nt | nt | i | i
C=CCNC(=S)N/N=C/c1ccc(N(CC)Cc2ccccc2)cc1 | i | 69 | i | i | nt | i
Cc1ccc(Cl)cc1N1CCN(C(c2cccnc2)c2nnnn2C2CCCCC2)CC1 (stereo not given) | nt | i | i | i | i | 99
Cc1cc(C(=O)N/N=C/c2ccc(Cl)c([N+](=O)[O-])c2)c(C)n1-c1ccc(F)cc1 | i | i | i | i | i | i
COc1cc2c(cc1OC)C(C(=O)Nc1ccccc1N1CCN(C)CC1)C1c3ccccc3CCN1C2=O (stereo not given) | i | i | i | i | i | i
COc1cccc(Oc2nccc(N(C)C)c2C#N)c1 | i | i | nt | nt | i | i
O=S(=O)(N/N=C/c1c(F)cccc1Cl)c1ccccc1 | nt | i | i | nt | i | i
O=Nc1ccc(NOC(=O)c2ccccc2Br)cc1 | i | 59 | i | i | i | 73
CC(CC(=O)Nc1ccc(F)c([N+](=O)[O-])c1)c1ccccc1 (stereo not given) | i | i | nt | i | i | i
CC(C)(C)NC(=O)C1CC(=O)OC1(C)C (stereo not given) | i | i | i | i | i | i
COc1cccc(NC(=O)CNC(=O)c2ccccc2)c1 | i | i | i | nt | nt | i
CCC(c1nnnn1C(C)(C)C)N(Cc1cccs1)Cc1cc2cc(C)c(C)cc2n2nnnc12 (stereo not given) | i | nt | i | nt | nt | 78
CC(=O)Nc1ccc(NC(=O)CSc2nc(C)nc3sc(C)c(C)c23)cc1 | i | i | i | i | i | i
CCOC(=O)CN1C(c2ccc(O)cc2)Nc2ccc(Br)cc2C1c1ccccc1 (stereo not given) | i | 96 | i | i | i | i
C=CCOc1c(Br)cc(CNc2ccc(NC(=O)C(C)C)c(OC)c2)cc1OC | i | i | i | nt | i | 99.2
COc1ccc2nc(C)c3cc(C)oc3c2c1 | nt | i | 90 | i | i | i
Cc1ccc(N(C(=O)c2csnn2)C(C(=O)NC(C)(C)C)c2cccnc2)cc1C (stereo not given) | i | i | i | i | nt | i
O=C(N/N=C/c1ccc(O)cc1)c1cc[n+](Cc2ccccc2)cc1 | i | i | nt | nt | i | i
O=C1NC(=S)N/C1=C\c1cccnc1 | i | nt | nt | i | i | nt
COc1cc(NS(=O)(=O)c2cc(C)ccc2OC)c(OC)cc1Cl | nt | i | i | nt | i | 99
